This is an account of results in ChEMBL document CHEMBL1157539, “Thousands of chemical starting points for antimalarial lead identification” (Nature, 2010).

The Inhibition is the percentage by which the read-out fell short of the control.

Common to all, as to type: functional
In experiment [1] the test system is Plasmodium falciparum. The experiment is described as follows: GSK_TCMDC: Inhibition of Plasmodium falciparum 3D7 in whole red blood cells, using parasite LDH activity as an index of growth. Test compounds present at 2uM.
Experiment [2] concerns Plasmodium falciparum. The experiment can be described thus: GSK_TCMDC: Inhibition of Plasmodium falciparum Dd2 in whole red blood cells, using parasite LDH activity as an index of growth. Test compounds present at 2uM.
Experiment [3] relates to HepG2. The experiment is described as follows: GSK_TCMDC: Percent inhibition of human HepG2 cell line. Test compounds present at 10uM.

With `N#Cc1ccc(N(CCOc2ccc(Cl)cc2)Cc2ccccc2C(F)(F)F)cc1C(F)(F)F`, the Inhibition in experiment [1] is reported as 91%; in experiment [2] it was 64%; in experiment [3], 3%.
With `CN(C)CCNC(=O)c1cc2c(-c3ccc(Cl)cc3)nn(C)c2s1`, the Inhibition in experiment [1] turned out to be 98%; in experiment [2], 81%; in experiment [3], 18%.
For the compound `CSc1ccc(CN2CCC(NC(=O)c3ccc(-c4ccc(N(C)C)cc4)s3)CC2)cc1.O=C(O)C(F)(F)F`, the figures for the Inhibition in experiment [1], in experiment [2] and in experiment [3] were 86%, 26% and 30%, respectively.
Taken in the same sequence, the figures for `CN1CCN(CCCN(Cc2cccc(-c3cccc(CNCCc4ccccc4)c3)c2)C(=O)Nc2ccccc2)CC1.O=C(O)C(F)(F)F` were 97%, 82% and 92%.
Taken in the same sequence, the figures for `CCOC(=O)c1cn(CC)c2cc(N3CCCCCC3)c(F)cc2c1=O` were 94%, 89% and 0%.
The like results for `N#Cc1ccc(-c2ccc(C(=O)NCCCCN3CCC(c4cc(Br)c5c(c4O)CCCC5)CC3)cc2)cc1` were, in that order, 100%, 50% and 93%.
Regarding `Cc1ccc(Nc2ccnc(Nc3ccc4c(c3)CS(=O)(=O)C4)n2)cc1O.Cl`, the values for the Inhibition in experiment [1], in experiment [2] and in experiment [3] were 100%, 76% and 82%, respectively.
The like results for `Br.CC(=O)Nc1nc(C)c(-c2csc(Nc3ccc(Cl)cc3)n2)s1` were, in that order, 96%, 93% and 14%.
Consider `Cl.O=C(C=Cc1cccs1)N(CCCn1ccnc1)c1nc2ccc(F)cc2s1`, for which the Inhibition in experiment [1] was 98%; in experiment [2] it was 28%; in experiment [3], 0%.
The like results for `CC(C)NCc1ccc(-c2cccc(NC(=O)c3cccc(Cl)c3)c2)cc1.O=C(O)C(F)(F)F` were, in that order, 100%, 87% and 24%.
Taken in the same sequence, the figures for `Nc1nc(N)c2c(ccc3c2ccn3CCCF)n1` were 94%, 0% and 61%.
Taken in the same sequence, the figures for `CN(C)c1ccc(-c2csc(C(=O)NC3CCCCN(CCC(C)(C)C)C3)c2)cc1.O=C(O)C(F)(F)F` (stereo unspecified) were 91%, 68% and 10%.
As for `CC(C)C[C@H](NC(=O)c1cc2ccccc2s1)C(=O)N[C@H]1CCN(Cc2ccc(I)c(OCCN3CCCC3)c2)C1.O=C(O)C(F)(F)F`, the Inhibition in experiment [1] amounted to 92%; in experiment [2], 88%; in experiment [3], 3%.
On to `COc1cc(CNCCCNc2nc3ncccc3[nH]2)c2[nH]cc(Br)c2c1`, for which the values for the Inhibition in experiment [1], in experiment [2] and in experiment [3] were 92%, 3% and 12%, respectively.
The like results for `CC(C)(C)OC(=O)[C@H](CC(N)=O)NC(=O)c1ccc(-c2ccc(-c3nc4cc(C(F)(F)F)ccc4[nH]3)s2)cc1` were, in that order, 94%, 88% and 62%.
Taken in the same sequence, the figures for `CCNc1cc(C(=O)N[C@@H](Cc2ccccc2)[C@H](O)CNCc2cc(OC)cc(OC)c2)cc(N2CCCS2(=O)=O)c1.Cl` were 99%, 86% and 0%.
Consider `CCOc1ccc(Br)cc1/C=C/C(=O)Nc1ccc2c(c1)CCCN(C)C2.O=C(O)C(F)(F)F`, for which the Inhibition was determined as 90% in experiment [1], 17% in experiment [2] and 40% in experiment [3].
The like results for `O=C(O)C(F)(F)F.c1ccc(CCNCc2ccc(-c3cccc(CNc4ccc5ncccc5c4)c3)cc2)cc1` were, in that order, 91%, 17% and 30%.
The like results for `CC(C)c1ccc(NC(=O)N2CCc3ccc(OCCN(C(C)C)C(C)C)cc32)c(Br)c1.O=C(O)C(F)(F)F` were, in that order, 86%, 5% and 6%.
With `C=C[C@]1(C)C[C@@H](OC(=O)c2n[nH]c3ccccc3c2=O)[C@]2(C)[C@H](C)CC[C@]3(CCC(=O)[C@H]32)[C@@H](C)[C@@H]1O`, the Inhibition is on record as 96% in experiment [1], 84% in experiment [2] and 0% in experiment [3].
For the compound `O=C(c1ccc(-c2cnc3[nH]cc(-c4ccc(C(=O)N5CCOCC5)cc4)c3c2)cc1)N1CCOCC1`, the results for the Inhibition in experiment [1], in experiment [2] and in experiment [3] were 91%, 0% and 19%, respectively.
Take `COc1ccc2nccc([C@@H](O)CN3CCC(NCCNc4cccc(F)c4)CC3)c2c1.CS(=O)(=O)O`: the Inhibition in experiment [1] was determined as 98%; in experiment [2] it was 73%; in experiment [3], 11%.
Turning to `CC(=O)Oc1c(C(=O)C2CCC(C(C)(C)C)CC2)c(OC(C)=O)c2ccccc2c1OC(C)=O` (stereo unspecified), the Inhibition in experiment [1] is reported as 96%; in experiment [2], 96%; in experiment [3] it was 9%.
As to `O=C(CSc1nccn1C1CCCC1)Nc1cc(C(F)(F)F)ccc1Cl`, the Inhibition in experiment [1] is recorded as 96%; in experiment [2] it was 94%; in experiment [3], 0%.
As for `CC(C)(C)C1CCc2nc(N)nc(N)c2C1.Cl` (stereo unspecified), the Inhibition in experiment [1] stood at 94%; in experiment [2], 38%; in experiment [3], 69%.
Taken in the same sequence, the figures for `CC(Oc1ccc(C(=O)c2ccc(F)cc2)cc1)C(=O)N1CCc2ccccc21` (stereo unspecified) were 95%, 95% and 9%.
For `CC12CC3CC(C)(C1)CC(Nc1nc(N4CCOCC4)nc4ccccc14)(C3)C2`, the figures for the Inhibition in experiment [1], in experiment [2] and in experiment [3] were 95%, 14% and 31%, respectively.
The like results for `Cc1c(C(=O)Nc2cc(Sc3ccc(F)cc3)cc([N+](=O)[O-])c2)sc2ncn(Cc3cccc(F)c3)c(=O)c12` were, in that order, 100%, 53% and 0%.
Taken in the same sequence, the figures for `COc1ccc(Cc2c(N)nc3nc(N)nc(N)c3c2C)cc1.Cl` were 94%, 3% and 64%.
Taken in the same sequence, the figures for `CCOc1ccc(C(C)NC(=O)C2COc3ccccc3O2)cc1OCC` (stereo unspecified) were 100%, 100% and 0%.
Consider `Cc1ccc2c(c1)NCC21CCN(C[C@@H](O)C2CCN(c3ccnc(Cl)c3)CC2)CC1C` (stereo partly specified), for which the Inhibition in experiment [1] is on record as 87%; in experiment [2], 69%; in experiment [3], 46%.
The like results for `CCCCCCN1CCCN(Cc2ccc(C(=O)Nc3ccc(F)c(F)c3)cc2)CC1.O=C(O)C(F)(F)F` were, in that order, 84%, 48% and 50%.
Taken in the same sequence, the figures for `CCCn1c(Sc2ccc(C#N)c([N+](=O)[O-])c2)nnc1-c1ccc(Cl)cc1` were 96%, 95% and 12%.
Taken in the same sequence, the figures for `Cc1nn(C2CCS(=O)(=O)C2)c(C)c1C1Nc2ccccc2C(=O)N1Cc1ccc2c(c1)OCO2` (stereo unspecified) were 98%, 93% and 7%.
As for `C[C@@H](CNc1ccnc(Nc2ccc3[nH]c(=O)[nH]c3c2)n1)c1ccccc1`, the Inhibition was determined as 100% in experiment [1], 1% in experiment [2] and 42% in experiment [3].
Taken in the same sequence, the figures for `CC(C)C1=NC(=O)c2cc([N+](=O)[O-])ccc2CN1` were 98%, 0% and 6%.
The like results for `O=C(NC1CCCc2ccccc21)[C@@H]1CCCN1C(=O)c1ccc(O)c(-c2ccc(Cl)c(Cl)c2)c1` (stereo partly specified) were, in that order, 99%, 99% and 0%.
Taken in the same sequence, the figures for `COc1ccccc1NC(=O)Nc1cccc(-c2cccc(-c3nc4cccc(C)c4[nH]3)c2)c1` were 100%, 90% and 11%.
In the case of `Cc1c2ccncc2c(C)c2c1[nH]c1cc(Cc3ccccc3)c(O)cc12`, the Inhibition worked out at 100% in experiment [1], 99% in experiment [2] and 99% in experiment [3].
As to `CN(C)CCC1CCN(CCS(=O)(=O)c2cccc(Nc3ccc(-c4cccc(F)c4)cn3)c2)CC1`, the Inhibition in experiment [1] came out at 100%; in experiment [2], 59%; in experiment [3] it was 94%.
The like results for `CCCC(C)N(Cc1ccc(C(C)(C)C)cc1)C(=O)c1cccc(OC)c1` (stereo unspecified) were, in that order, 100%, 89% and 9%.
The like results for `CS(=O)(=O)CCNCc1cccc(-c2ccc3c(Nc4ccc(Oc5ccccc5)cc4)ccnc3c2)c1` were, in that order, 100%, 96% and 18%.
Taken in the same sequence, the figures for `Cl.FC(F)(F)c1ccc(COc2cc(Cl)ccc2Cn2ccnc2)cc1` were 95%, 0% and 13%.
As for `Cc1ccc(/C=C2/SC(=Nc3ccccc3)NC2=O)c(C)c1`, the Inhibition was determined as 93% in experiment [1], 90% in experiment [2] and 1% in experiment [3].
The like results for `CCCc1cc(Cc2cnc(N)nc2N)cc2c1OC(C)C2C.Cl` (stereo unspecified) were, in that order, 98%, 0% and 32%.
Taken in the same sequence, the figures for `CCN1CCc2c1cc(C(=O)N[C@@H](Cc1ccccc1)[C@H](O)CNC(C)(C)c1cccc(C(F)(F)F)c1)cc2N1CCCCS1(=O)=O` were 100%, 99% and 6%.
On to `Cc1ccccc1C1CCN(C2CCC(NC(=O)/C=C/c3ccc(OC(F)(F)F)cc3)CC2)CC1` (stereo unspecified), for which the Inhibition is reported as 100% in experiment [1], 67% in experiment [2] and 96% in experiment [3].
Turning to `N=c1[nH]c2cccc3ccc4cccc1c4c32`, the Inhibition in experiment [1] was determined as 100%; in experiment [2], 69%; in experiment [3], 26%.
Taken in the same sequence, the figures for `O=C(Nc1ccc(F)cc1F)NC1CCN(c2ccnc3cc(Cl)ccc23)C1.O=C(O)C(F)(F)F` (stereo unspecified) were 100%, 82% and 25%.
Taken in the same sequence, the figures for `CCc1nc2nc(C)cc(Nc3ccc4c(c3)OCCO4)n2n1` were 88%, 55% and 8%.
The like results for `CCCCCCN1CCCN(Cc2cccc(C(=O)Nc3ccc(C(C)(C)C)cc3)c2)CC1.O=C(O)C(F)(F)F` were, in that order, 93%, 23% and 41%.
With `Cc1sc(C)c(CNCCCNc2cc(=O)c3ccccc3[nH]2)c1Br.Cl`, the Inhibition is 93% in experiment [1], 15% in experiment [2] and 0% in experiment [3].
Taken in the same sequence, the figures for `Cc1cnc(C[S+]([O-])c2nc3cc(C(F)(F)F)ccc3[nH]2)cc1OCc1ccccc1` (stereo unspecified) were 93%, 76% and 0%.
Take `CCN(CC)/C(=N/C(=N)NCc1cccc(Cl)c1)NCCCCCCN/C(=N\C(=N)NCc1cccc(Cl)c1)N(CC)CC`: the Inhibition in experiment [1] was found to be 99%; in experiment [2], 99%; in experiment [3], 17%.
In the case of `COc1ccc(C(=O)Nc2ccc(Nc3nc(C)cc(N(C)C)n3)cc2)c(OC)c1`, the Inhibition in experiment [1] was determined as 100%; in experiment [2], 72%; in experiment [3], 34%.
Taken in the same sequence, the figures for `Cc1cccc2nc(-c3cccc(-c4cccc(CNCCN5CCNCC5)c4)c3)[nH]c12.O=C(O)C(F)(F)F` were 90%, 0% and 11%.
`COc1ccccc1C1CC(c2ccccc2)=NN1C(=O)c1ccccc1` (stereo unspecified): the Inhibition amounted to 100% in experiment [1], 93% in experiment [2] and 13% in experiment [3].
The like results for `CN(C)CCOc1cc(NC(=O)Nc2ccc(Oc3ccccc3)cc2)ccc1I.Cl` were, in that order, 89%, 4% and 13%.
Taken in the same sequence, the figures for `COc1ccc2nccc(N3CCC(NCCNCc4ccc5c(n4)NC(=O)CO5)C3)c2n1.Cl` (stereo unspecified) were 100%, 47% and 0%.
Taken in the same sequence, the figures for `CCCc1ccccc1OCC(O)CN(C1CCCC1)C1CCCC1.Cl` (stereo unspecified) were 97%, 97% and 49%.
With `COc1ccc(-c2ccc(CNC(=O)c3ccc(C#N)cc3)c(F)c2)cc1CN1CCCN(C)CC1.O=C(O)C(F)(F)F`, the Inhibition in experiment [1] is given as 90%; in experiment [2], 1%; in experiment [3] it was 6%.
The like results for `CC[C@H]1CN(Cc2ccccc2Br)CC[C@H]1CCCc1ccnc2ccc(O)cc12` were, in that order, 86%, 2% and 12%.
